In the supplement of paper PMC4466140:

Legend:
Assay in all cases: SPOT peptide array binding signal intensity (averaged, normalized) (arbitrary units (background-subtracted, floor 0; scale differs between SH3 domains)); higher = stronger binding of the SH3 domain to the peptide
AgAbp1 = molecular target: AgAbp1
How it was run: (§1)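 Cellulose membranes carried synthetic 15-mer peptides with cysteines swapped for serines. These were incubated overnight at 4°C with 10 μg/ml of GST-fused SH3 domains from four yeast species in TBS-based blocking buffer. Binding signal, detected with anti-GST antibody and quantified in Genespotter, is the normalized, background-subtracted spot intensity averaged over replicates, in arbitrary units specific to each domain.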

AgBbc1 = molecular target: AgBbc1
How it was run: as §1

AgBem1-D1 = molecular target: AgBem1-D1
How it was run: as §1

AgBzz1-D1 = molecular target: AgBzz1-D1
How it was run: as §1

AgBzz1-D2 = molecular target: AgBzz1-D2
How it was run: as §1

AgCyk3 = molecular target: AgCyk3
How it was run: as §1

AgFus1 = molecular target: AgFus1
How it was run: as §1

AgHof1 = molecular target: AgHof1
How it was run: as §1

AgHse1 = molecular target: AgHse1
How it was run: as §1

AgLsb1 = molecular target: AgLsb1
How it was run: as §1

AgLsb4 = molecular target: AgLsb4
How it was run: as §1

AgMyo5 = molecular target: AgMyo5
How it was run: as §1

AgNbp2 = molecular target: AgNbp2
How it was run: as §1

AgRvs167 = molecular target: AgRvs167
How it was run: as §1

AgSho1 = molecular target: AgSho1
How it was run: as §1

AgSla1-D1-D2 = molecular target: AgSla1-D1-D2
How it was run: as §1

AgSla1-D3 = molecular target: AgSla1-D3
How it was run: as §1

CaAbp1-D1 = molecular target: CaAbp1-D1
How it was run: as §1

CaAbp1-D2 = molecular target: CaAbp1-D2
How it was run: as §1

CaBbc1 = molecular target: CaBbc1
How it was run: as §1

CaBem1-D1 = molecular target: CaBem1-D1
How it was run: as §1

CaBzz1-D1 = molecular target: CaBzz1-D1
How it was run: as §1

CaBzz1-D2 = molecular target: CaBzz1-D2
How it was run: as §1

CaCyk3 = molecular target: CaCyk3
How it was run: as §1

CaFus1 = molecular target: CaFus1
How it was run: as §1

CaHof1 = molecular target: CaHof1
How it was run: as §1

CaHse1 = molecular target: CaHse1
How it was run: as §1

CaLsb1 = molecular target: CaLsb1
How it was run: as §1

CaLsb4 = molecular target: CaLsb4
How it was run: as §1

CaMyo5 = molecular target: CaMyo5
How it was run: as §1

CaNbp2 = molecular target: CaNbp2
How it was run: as §1

CaRvs167 = molecular target: CaRvs167
How it was run: as §1

CaRvs167-3 = molecular target: CaRvs167-3
How it was run: as §1

CaSho1 = molecular target: CaSho1
How it was run: as §1

CaSla1-D1-D2 = molecular target: CaSla1-D1-D2
How it was run: as §1

CaSla1-D3 = molecular target: CaSla1-D3
How it was run: as §1

ScAbp1 = molecular target: ScAbp1
How it was run: as §1

ScBbc1 = molecular target: ScBbc1
How it was run: as §1

ScBem1-D1 = molecular target: ScBem1-D1
How it was run: as §1

ScBzz1-D1 = molecular target: ScBzz1-D1
How it was run: as §1

ScBzz1-D2 = molecular target: ScBzz1-D2
How it was run: as §1

ScCyk3 = molecular target: ScCyk3
How it was run: as §1

ScFus1 = molecular target: ScFus1
How it was run: as §1

ScHof1 = molecular target: ScHof1
How it was run: as §1

ScHse1 = molecular target: ScHse1
How it was run: as §1

ScLsb1 = molecular target: ScLsb1
How it was run: as §1

ScLsb2 = molecular target: ScLsb2
How it was run: as §1

ScLsb3 = molecular target: ScLsb3
How it was run: as §1

ScLsb4 = molecular target: ScLsb4
How it was run: as §1

ScMyo3 = molecular target: ScMyo3
How it was run: as §1

ScMyo5 = molecular target: ScMyo5
How it was run: as §1

ScNbp2 = molecular target: ScNbp2
How it was run: as §1

ScPex13 = molecular target: ScPex13
How it was run: as §1

ScRvs167 = molecular target: ScRvs167
How it was run: as §1

ScSho1 = molecular target: ScSho1
How it was run: as §1

ScSla1-D1-D2 = molecular target: ScSla1-D1-D2
How it was run: as §1

ScSla1-D3 = molecular target: ScSla1-D3
How it was run: as §1

SpAbp1-D1 = molecular target: SpAbp1-D1
How it was run: as §1

SpBbc1 = molecular target: SpBbc1
How it was run: as §1

SpBzz1-D1 = molecular target: SpBzz1-D1
How it was run: as §1

SpBzz1-D2 = molecular target: SpBzz1-D2
How it was run: as §1

SpCyk3 = molecular target: SpCyk3
How it was run: as §1

SpHof1 = molecular target: SpHof1
How it was run: as §1

SpHof1-2 = molecular target: SpHof1-2
How it was run: as §1

SpHof1-3 = molecular target: SpHof1-3
How it was run: as §1

SpHse1 = molecular target: SpHse1
How it was run: as §1

SpLsb1 = molecular target: SpLsb1
How it was run: as §1

SpLsb4 = molecular target: SpLsb4
How it was run: as §1

SpMyo1 = molecular target: SpMyo1
How it was run: as §1

SpNbp2 = molecular target: SpNbp2
How it was run: as §1

SpPex13 = molecular target: SpPex13
How it was run: as §1

SpRvs167 = molecular target: SpRvs167
How it was run: as §1

SpSla1-D1-D2 = molecular target: SpSla1-D1-D2
How it was run: as §1

SpSla1-D3 = molecular target: SpSla1-D3
How it was run: as §1

Measured: SPOT peptide array binding signal intensity

B1: unnamed (peptide)
chain: KTITLEVESSDTIDN
10.2: ScSla1-D3
15: ScFus1
2: AgSla1-D1-D2
0.5: AgAbp1 | CaLsb1
≤ 0: AgBbc1 | AgBem1-D1 | AgBzz1-D1 | AgBzz1-D2 | AgCyk3 | AgFus1 | AgHof1 | AgHse1 | AgLsb1 | AgMyo5 | AgNbp2 | AgSho1 | AgSla1-D3 | CaAbp1-D1 | CaAbp1-D2 | CaBbc1 | CaBem1-D1 | CaBzz1-D1 | CaBzz1-D2 | CaCyk3 | CaFus1 | CaHof1 | CaHse1 | CaLsb4 | CaMyo5 | CaNbp2 | CaRvs167 | CaSho1 | CaSla1-D1-D2 | CaSla1-D3 | ScBbc1 | ScBem1-D1 | ScBzz1-D2 | ScCyk3 | ScHse1 | ScLsb1 | ScLsb2 | ScLsb3 | ScLsb4 | ScMyo3 | ScMyo5 | ScNbp2 | ScPex13 | ScRvs167 | ScSho1 | ScSla1-D1-D2 | SpAbp1-D1 | SpBzz1-D1 | SpBzz1-D2 | SpCyk3 | SpHof1 | SpHof1-2 | SpHof1-3 | SpHse1 | SpLsb1 | SpLsb4 | SpMyo1 | SpNbp2 | SpPex13 | SpRvs167 | SpSla1-D1-D2 | SpSla1-D3
1.5: AgRvs167
2.5: CaRvs167-3
8: ScBzz1-D1
1: ScAbp1 | ScHof1 | SpBbc1
3: AgLsb4

B2: unnamed (peptide)
chain: PELAPKREAPKPPAN
1.5: SpHof1-2
0.5: SpBzz1-D2 | SpHof1
1220: SpMyo1
7.5: SpHse1
≤ 0: SpLsb1 | SpLsb4 | SpNbp2 | SpPex13 | SpRvs167 | SpSla1-D1-D2 | SpSla1-D3
1: SpCyk3 | SpHof1-3

B3: unnamed (peptide)
chain: TTAPALPSLPPPPLL
5: CaAbp1-D1
1950: CaMyo5
21: CaAbp1-D2
3: AgSla1-D3 | CaBbc1
≤ 0: AgBbc1 | AgBem1-D1 | AgCyk3 | AgFus1 | AgHse1 | AgLsb1 | AgLsb4 | AgNbp2 | AgSho1 | AgSla1-D1-D2 | CaBem1-D1 | CaBzz1-D2 | CaCyk3 | CaFus1 | CaLsb4
22: AgBzz1-D1
0.667: AgRvs167
873: CaHof1
0.5: AgAbp1 | CaLsb1
1690: AgHof1
3.5: CaBzz1-D1
3050: AgMyo5
25: AgBzz1-D2
5.75: CaHse1
